Measured values from PubChem BioAssay (Tox21).
Results filed as inconclusive are left out. Where a call stands in place of a potency, no number is given. The source made the active and inactive calls. Calls come from the whole dose curve; as a rule, active = well fitted inhibition curve with a large enough effect in the repeat runs; inconclusive = weak or mixed curves, or effect the other way; inactive = no such curve, though single readings can be large or run the other way.

biological target: Nuclear receptor ROR-gamma (Homo sapiens) (UniProt P51449); experiment: qHTS assay to identify small molecule antagonists of the retinoid-related orphan receptor gamma (ROR-gamma) signaling pathway (AID 1159521; note: nearly all actives have a fitted effect of over 50% in size); settings: Tet-on RORgamma CHO cells, RORE-luciferase, 16 h; series mostly up to 92.4 µM
Text: U.S. Tox21 Program National Center for Advancing Translational Sciences [NCATS] NIH Chemical Genomics Center [NCGC] U.S. Environmental Protection Agency [EPA] National Institutes of Environmental Health Sciences [NIEHS] National Toxicology Program [NTP] U.S. Food and Drug Administration [FDA] Tox21 Assay Overview: Nuclear steroid hormone receptors are involved in many biological processes including inflammatory responses, cell proliferation, and apoptosis. Environmental factors or compounds disrupting these nuclear receptor pathways and gene expression may promote susceptibility to immunotoxicants and autoimmune diseases. One important group of these expression factors are the retinoid-related orphan receptors. To assess compounds that may interfere with the retinoid-related orphan receptor gamma (ROR-gamma) transcription factor, a cell-based luciferase assay was used. The CHO cell-based assay utilizes a TET-inducible ROR expression factor and ROR response element-LUC reporter gene. Reporter gene activity was induced using Doxycycline Hyclate and measured after 16 hr incubation. Tet-on ROR gamma CHO cells were used to screen against the Tox21 10K compound library for ROR gamma antagonists by quantification of decreased reporter gene activity in terms of decreased luminescence.
Tox21 Assay Protocol Summary: Tet-on ROR gamma CHO cells were dispensed at 1,000 cells in 4 uL of culture medium per well into white wall/solid bottom 1536-well plates using a Multidrop Combi (Thermo Scientific, Waltham, MA) dispenser. Following incubation at 37 C and 5% CO2 for 4 hr, 23 nL of compounds dissolved in DMSO, positive controls or DMSO only were transferred by a Pintool station (Kalypsys, San Diego, CA) and after 2 hr incubation at 37 C, one ul of 1 uM (final concentration) of Doxycycline Hyclate was added to all the wells by using a Flying Reagent Dispenser (FRD) (Aurora Discovery, San Diego, CA). After 16 hr incubation at 37 C and 5% CO2, 5 uL of ONE-Glo reagent (Promega Corporation, Madison, WI) was added to each assay plate using FRD. After 30 min incubation at room temperature, luminescence was quantified on a ViewLux plate reader (Perkin Elmer, Waltham, MA).
Potency is the fitted concentration of half-maximal effect.

| SMILES | Potency |
| --- | --- |
| CCCCOC(=O)c1ccccc1C(=O)OCc1ccccc1 | inactive |
| C[C@H]1CNCCc2ccc(Cl)cc21 | inactive |
| O=C(CBr)c1ccccc1 | inactive |
| O=S(=O)(O)C(F)(F)C(F)(F)C(F)(F)C(F)(F)F | inactive |
| CCCN(CCCl)c1c([N+](=O)[O-])cc(C(F)(F)F)cc1[N+](=O)[O-] | inactive |
| CCC(Br)(CC)C(=O)NC(N)=O | inactive |
| O=C(NC(=O)c1c(F)cccc1F)Nc1cc(Cl)c(Oc2ncc(C(F)(F)F)cc2Cl)c(Cl)c1 | 20.8 µM (active) |
| C=CCC1([C@H](C)CCC)C(=O)NC(=O)NC1=O | inactive |
| Clc1cccc2ccccc12 | inactive |
| O=NN1CCCCCC1 | inactive |
| CCCCN(N=O)C(=N)N[N+](=O)[O-] | inactive |
| O=C1NCN(c2ccccc2)C12CCN(CCCOc1ccc(F)cc1)CC2 | 23.7 µM (active) |
| CC(Cl)Cl | inactive |
| O=[N+]([O-])C(Br)(CO)CO | 48.6 µM (active) |
| O=[N+]([O-])c1cc(C(F)(F)F)cc([N+](=O)[O-])c1Cl | inactive |
| CCOC(=O)COc1cc(-c2nn(C)c(OC(F)F)c2Cl)c(F)cc1Cl | inactive |
| O=C(NC(=O)c1c(F)cccc1F)Nc1ccc(OC(F)(F)C(F)OC(F)(F)F)c(Cl)c1 (stereo not given) | inactive |
| C=CCOC(C)=O | inactive |
| N#Cc1cc(I)c(O)c(I)c1 | 24.3 µM (active) |
| CC(C)(Cl)[N+](=O)[O-] | inactive |

| SMILES | Potency |
| --- | --- |
| Cn1cc[n+](C)c1 (tested in a mixture with another compound) | inactive |
| CC(=O)NC1CCSC1=O (stereo not given) | inactive |
| O=C(CBr)Nc1ccc(Cl)cc1C(=O)c1ccccc1F | inactive |
| COCCOCCO | inactive |
| CCOP(O)OCC | inactive |
| ClCC(Br)CBr (stereo not given) | inactive |
| C=COC(C)=O | inactive |
| CC(C)N(CCC(C(N)=O)(c1ccccc1)c1ccccn1)C(C)C (stereo not given) | inactive |
| CS/C(C)=N/OC(=O)N(C)SN(C)C(=O)O/N=C(\C)SC | 38.6 µM (active) |
| O=Cc1ccc(Cl)cc1Cl | inactive |
| C=CC[C@]1(O)CC[C@H]2[C@@H]3CCC4=CC(=O)CCC4=C3C=C[C@@]21C | 2.98 µM (active) |
| CC(O)(CS(=O)(=O)c1ccc(F)cc1)C(=O)Nc1ccc(C#N)c(C(F)(F)F)c1 (stereo not given) | 25.2 µM (active) |
| Sc1ccccc1Cl | inactive |
| CC(Cl)C(C)Cl (stereo not given) | inactive |
| COC(C)(C)CCC[C@H](C)C/C=C/C(C)=C/C(=O)OC(C)C | inactive |
| CCCC(=O)Cl | inactive |
| CCOC(=O)[C@]1(c2ccccc2)Oc2ccccc2[C@@H]1N | inactive |
| Cc1ccc2ccccc2c1 | inactive |
| CCCN(CC1CC1)c1c([N+](=O)[O-])cc(C(F)(F)F)cc1[N+](=O)[O-] | inactive |
| O=C(C(Cl)(Cl)Cl)C(Cl)(Cl)Cl | inactive |
